Assay outcomes: PubChem BioAssay, Sanford-Burnham Center for Chemical Genomics
This is a sample that favours compounds with a hit; in the whole collection about 6.3% have one here.
tim10-1 inh – growth inhibitors of tim10-1 mutant yeast, primary screen, luminescence, uHTS; inhibition, % at 20 µM; S. cerevisiae tim10-1 ts strain growth, BacTiter-Glo, 24 h; 330,000 compounds, 2.2% hits;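 active = inhibition of at least 40%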;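 note: mutant grown at 25 °C; 0% = DMSO wells with yeast and 100% = wells holding no yeast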
tim23-1 inh – growth inhibitors of tim23-1 mutant yeast, primary screen, luminescence, uHTS; S. cerevisiae tim23-1 growth, BacTiter-Glo luminescence, 24 h; inhibition, % at 20 µM; 330,000 compounds, 1.3% hits; AID 463212, 2010;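 active = growth inhibition of the mutant yeast at or above 50%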;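 note: temperature-sensitive mutant grown at 25 °C; plate controls were DMSO-treated mutant yeast for no effect and medium wells lacking yeast for full effect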
TIM10 inh – growth inhibitors of isogenic TIM10 control yeast, primary screen, counter-screen for tim10-1 yeast inhibitor project, luminescence, uHTS; 330,000 compounds, 1.4% hits; inhibition, % at 10 µM; S. cerevisiae TIM10 strain growth, BacTiter-Glo luminescence, 24 h;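 active = inhibition of 40% or more at the single tested concentration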;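 note: wild-type TIM10 isogenic control strain grown at permissive 25 °C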
MPTP block – mitochondrial permeability transition pore inhibitors, primary screen, biochemical, isolated mouse mitochondria, absorbance; Ca2+ swelling absorbance, 30 min; inhibition, % at 10 µM; 360,000 compounds, 1.4% hits;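 active = inhibition of 50% or more, scaled per plate between neutral and stimulator controls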;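 note: 0% = DMSO wells given calcium and 100% = 1 mM EGTA wells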
Mdm2 MdmX PPI – inhibitors of human Mdm2-MdmX association, primary screen, cell-based, luminescence, split luciferase, SaOS-2, uHTS; Protein Mdm4 (Homo sapiens) + E3 ubiquitin-protein ligase Mdm2 (Homo sapiens), …; 330,000 compounds, 3% hits; SaOS-2 split-luciferase Mdm2/MdmX complementation; inhibition, % at 8 µM;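 active = inhibition of at least 50% at 8 µM in the primary screen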
Target sequence (O15151 whole entry, looked up): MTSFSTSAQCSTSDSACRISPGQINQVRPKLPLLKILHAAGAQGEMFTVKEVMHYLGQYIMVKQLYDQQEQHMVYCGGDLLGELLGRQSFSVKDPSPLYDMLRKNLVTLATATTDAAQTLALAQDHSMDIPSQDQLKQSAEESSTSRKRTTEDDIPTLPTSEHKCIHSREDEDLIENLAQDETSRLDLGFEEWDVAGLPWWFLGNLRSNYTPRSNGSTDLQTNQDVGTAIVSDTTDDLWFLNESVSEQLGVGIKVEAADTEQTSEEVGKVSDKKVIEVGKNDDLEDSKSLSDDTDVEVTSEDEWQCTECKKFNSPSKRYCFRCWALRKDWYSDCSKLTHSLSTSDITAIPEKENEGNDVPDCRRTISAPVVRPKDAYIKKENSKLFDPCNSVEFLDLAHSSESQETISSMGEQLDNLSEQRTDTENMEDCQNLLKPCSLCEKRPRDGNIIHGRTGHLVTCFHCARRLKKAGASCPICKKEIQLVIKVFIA
Target sequence (Q00987 whole entry, looked up): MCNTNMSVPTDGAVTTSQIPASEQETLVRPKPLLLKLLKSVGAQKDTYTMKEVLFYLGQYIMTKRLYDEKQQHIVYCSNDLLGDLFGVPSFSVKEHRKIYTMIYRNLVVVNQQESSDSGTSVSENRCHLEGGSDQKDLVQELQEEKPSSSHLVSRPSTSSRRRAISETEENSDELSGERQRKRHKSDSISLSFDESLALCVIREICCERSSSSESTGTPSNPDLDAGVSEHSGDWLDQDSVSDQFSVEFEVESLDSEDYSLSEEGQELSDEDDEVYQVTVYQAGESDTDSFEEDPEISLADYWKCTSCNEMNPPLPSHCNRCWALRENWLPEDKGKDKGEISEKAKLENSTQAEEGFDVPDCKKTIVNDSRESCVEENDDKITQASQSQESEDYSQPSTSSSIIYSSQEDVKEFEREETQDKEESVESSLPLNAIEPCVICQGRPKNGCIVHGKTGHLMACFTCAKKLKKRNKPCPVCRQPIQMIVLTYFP
tim10-1 confirm – growth inhibitors of tim10-1 mutant yeast, confirmation, single concentration, luminescence, S. cerevisiae | shares compounds with tim10-1 inh | S. cerevisiae tim10-1 ts strain growth, BacTiter-Glo, 24 h | inhibition, % at 20 µM | 7,400 compounds, 56% hits | AID 463213, 2010;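 active = inhibition of yeast growth at or above a set limit in either of two repeat tests at 20 µM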;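 note: tim10-1 mutant grown at permissive 25 °C to find synthetic lethal compounds; 0% = DMSO yeast wells and 100% = medium wells without yeast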
TIM10 conf – growth inhibitors of wild-type TIM10 yeast, confirmation, counter-screen for tim10-1 synthetic lethality project, single concentration, luminescence, S. cerevisiae | shares compounds with TIM10 inh | S. cerevisiae tim10 strain growth, BacTiter-Glo luminescence, 24 h | inhibition, % at 10 µM | 4,600 compounds, 63% hits | AID 463215, 2010;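 active = inhibition of yeast growth at or above a set limit in either of two replicates at 10 µM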;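 note: this counterscreen used the strain with wild-type TIM10; 0% = yeast with DMSO and 100% = medium wells lacking yeast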
tim23-1 confirm – tim23-1 mutant yeast growth inhibitors, confirmation, luminescence, single concentration. shares compounds with tim23-1 inh. S. cerevisiae tim23-1 growth, BacTiter-Glo luminescence, 24 h. 4,400 compounds, 83% hits. inhibition, % at 20 µM. AID 463218, 2010;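 active = inhibition above about 39% in either of two replicate wells at 20 µM, limit read from the data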;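 note: temperature-sensitive tim23-1 mutant grown at 25 °C; 0% = DMSO wells with yeast and 100% = medium wells without yeast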
Mdm2 MdmX conf – Mdm2-MdmX complex disruptors, retested hits, confirmation, luminescence, single concentration; shares compounds with Mdm2 MdmX PPI; 10,000 compounds, 55% hits; Mdm2-MdmX binding, luminescent assay; inhibition, % at 8 µM; AID 489028, 2010; in the data active = inhibition above about 40%
Full FLuc ctr – full-length luciferase signal inhibition, confirmation, counter-screen for Mdm2/MdmX interaction inhibitor project, cell-based, single concentration, SaOS-2; shares compounds with Mdm2 MdmX PPI; SaOS-2 full-length luciferase counterscreen, luminescence; inhibition, % at 8 µM; 6,200 compounds, 77% hits;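 active = mean inhibition at 8 µM reaching about 37%, which flags the compound as non-specific, limit read from the data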;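 note: p53-null SaOS-2 cells with luciferase driven by a doxycycline-inducible promoter; compound on cells about two nights before reading with doxycycline added after day one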
Starred values were filed as active, the others as inactive; nt = not tested or not shown; + = active, no number.

SMILES	tim10-1 inh	tim23-1 inh	TIM10 inh	MPTP block	Mdm2 MdmX PPI	tim10-1 confirm	Mdm2 MdmX conf	Full FLuc ctr	others
O=C(COc1ccc([N+](=O)[O-])cc1)Nc1nc(-c2ccccn2)cs1	42*	38	0	-2	76*	13	81*	36
Cc1cc(NCCOCCO)n2ncc(-c3ccc(Cl)cc3)c2n1	57*	36	42*	2	61*	44*	54*	59*	TIM10 conf=50*
Cc1ccccc1NC(=S)NCc1ccc2c(c1)cc(C)n2C	43*	31	25	0	68*	24	48*	62*
Nc1ccc(C23CC4CC(CC(CO)(C4)C2)C3)cc1	13	16	15	-1	10	nt	nt	nt
N#C/C(=C\C=C\c1ccccc1[N+](=O)[O-])C(=O)NCc1ccccc1	45*	49	38	0	97*	35*	66*	17
O=C(c1ccccc1)C(CN1CCCCC1)c1ccccc1 (stereo unspecified)	nt	nt	nt	1	nt	nt	nt	nt
COc1ccc(/C=N/NC(=O)c2ccoc2C)cc1COc1c(C)cccc1C	41*	39	42*	0	76*	30*	32	nt	TIM10 conf=14
CN(C)CCNc1ncnc2c1ncn2[C@H]1CN(Cc2ccc(Cl)cc2)C[C@@H](CO)O1	nt	nt	nt	0	nt	nt	nt	nt
C=C(C)C(=O)OC1(C(F)(F)F)Oc2cc(C)ccc2NC1=O (stereo unspecified)	56*	66*	48*	1	100*	52*	61*	16	TIM10 conf=41*;tim23-1 confirm=78*
Oc1ccccc1N=N/C(=N/Nc1ccccc1O)c1ccccc1	-2	-1	8	0	-12	nt	nt	nt
Cc1ccc2ccccc2c1C(O)c1ncc(-c2cccc(F)c2)[nH]1 (stereo unspecified)	nt	nt	nt	1	nt	nt	nt	nt
Cc1ccnc(N2C(=O)c3cccc4c([N+](=O)[O-])ccc(c34)C2=O)c1	90*	74*	90*	2	100*	90*	6	nt	TIM10 conf=97*;tim23-1 confirm=78*
Cc1nn(Cc2ccc(C(=O)NN)cc2)c(C)c1Cl	19	36	1	-2	6	nt	nt	nt
O=C(NC1CC1)c1cccc(NC(=O)C2CCN(S(=O)(=O)c3cccc(C(F)(F)F)c3)CC2)c1	nt	nt	nt	-2	nt	nt	nt	nt
CCc1ccc2oc(C(=O)N3CCN(c4ccccc4OC)CC3)cc(=O)c2c1	48*	39	12	0	60*	18	50*	40*
COc1ccc(C(=O)Cn2c(C(=O)/C=C/c3ccccc3)nc3ccccc32)cc1	49*	19	41*	1	72*	44*	46*	61*	TIM10 conf=36*
CC1CCc2nc(NC(=O)C3COc4ccccc4O3)sc2C1 (stereo unspecified)	49*	38	27	1	52*	27	77*	+
O=C(CCN1C(=O)/C(=C/c2ccccc2)SC1=S)Nc1ccccn1	17	12	-3	-2	5	nt	nt	nt
COc1cc(OC)cc(C(=O)Nc2cccc(NC(=O)c3cccs3)c2)c1	nt	nt	nt	0	nt	nt	nt	nt
Oc1cccc2ccc(Nc3ccccn3)nc12	67*	52*	13	4	72*	64*	100*	52*	tim23-1 confirm=79*
CC(=O)OCCCNc1cc(Sc2nc3ccccc3s2)c2nonc2c1[N+](=O)[O-]	91*	44	85*	4	100*	91*	77*	52*	TIM10 conf=1
COc1ccc(C(c2nnnn2Cc2ccccc2)N2CCN(c3ccccc3)CC2)cc1 (stereo unspecified)	21	33	8	-4	15	nt	nt	nt
O=C(COC(=O)Cc1c[nH]c2ccccc12)Nc1cccc(Br)c1	nt	nt	nt	3	nt	nt	nt	nt
N#CC(C#N)=c1ccc2c(c1)N1C3=C(CCCC3)CC3CCCCC31N=2 (stereo unspecified)	44*	51*	33	12	67*	24	46*	38*	tim23-1 confirm=23
Cn1nnnc1N=N/C(=N/Nc1ccccc1)c1ccccc1	55*	75*	69*	4	86*	26	85*	49*	TIM10 conf=70*;tim23-1 confirm=60*
SMILES	tim10-1 inh	tim23-1 inh	TIM10 inh	MPTP block	Mdm2 MdmX PPI	tim10-1 confirm	Mdm2 MdmX conf	Full FLuc ctr	others
CN(C)C=Nc1ncc2c3ccccc3n(CCN(C)C)c2c1C#N	51*	44	76*	4	60*	64*	62*	22	TIM10 conf=75*
O=C(NCCc1ccccc1C(F)(F)F)c1cc(COc2ccccc2)on1	nt	nt	nt	4	nt	nt	nt	nt
O=Cc1cc2ccccc2nc1SCc1ccc(Cl)cc1	64*	78*	50*	1	81*	55*	59*	84*	TIM10 conf=63*;tim23-1 confirm=64*
Cc1occc1C(=O)N/N=C/c1c[nH]c2ccccc12	-3	8	17	-2	-43	nt	nt	nt
CCCCCC(=O)N/N=C/c1ccc([N+](=O)[O-])o1	22	22	26	2	9	nt	nt	nt
CCN1C(=O)/C(=C/c2cccs2)SC1=Nc1ccc(OC)cc1	12	5	8	1	-15	nt	nt	nt
CN1CCN(C(c2ccc(C(F)(F)F)cc2)c2cc(Cl)c3cccnc3c2O)CC1 (stereo unspecified)	43*	66*	53*	nt	86*	36*	81*	25	TIM10 conf=26;tim23-1 confirm=70*
